Measurements: the supplement of paper PMC10849652
Of roughly 7,900 targets only a part is listed; those with a hit were picked by preference. About 0.6% of all pairs of compound and target were hits.

What was measured:
Test in all cases: log2 fold change, soluble protein after heating vs DMSO (PISA); higher = thermal stabilisation; K562 cells, 10 uM, 30 min; active = over 0.2 and 3.5 SD of the protein, either way, in both replicates (recomputed)
[1] = target: YAE1 (UniProt Q9NRH1)
In short: (§1)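 Soluble protein was quantified by TMTpro 16plex LC-MS/MS after channel sums were equalised. It was obtained as the supernatant after 21,000xg for 90 min from pooled aliquots of K562 cells (2×10^6 cells/mL, 10 μM compound, 30 min) heated for 3 min across 48°C-58°C and extracted in PBS with 0.5% NP-40 at 4°C. Thermal stability values are relative to control samples and come from duplicates. They are given as log2 fold changes.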

[2] = target: YBX1 (UniProt P67809)
YBX1, sequence (P67809 whole entry, looked up): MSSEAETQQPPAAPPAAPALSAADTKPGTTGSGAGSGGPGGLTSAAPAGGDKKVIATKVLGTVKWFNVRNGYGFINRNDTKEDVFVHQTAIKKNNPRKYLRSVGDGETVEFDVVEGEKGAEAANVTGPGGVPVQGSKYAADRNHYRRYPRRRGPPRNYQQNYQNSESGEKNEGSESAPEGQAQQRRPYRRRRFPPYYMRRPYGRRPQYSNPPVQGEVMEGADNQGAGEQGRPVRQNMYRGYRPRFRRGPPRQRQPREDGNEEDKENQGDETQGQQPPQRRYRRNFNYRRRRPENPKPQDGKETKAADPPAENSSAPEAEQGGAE
In short: as §1

[3] = target: YES1 (UniProt P07947)
YES1, sequence (P07947 whole entry, looked up): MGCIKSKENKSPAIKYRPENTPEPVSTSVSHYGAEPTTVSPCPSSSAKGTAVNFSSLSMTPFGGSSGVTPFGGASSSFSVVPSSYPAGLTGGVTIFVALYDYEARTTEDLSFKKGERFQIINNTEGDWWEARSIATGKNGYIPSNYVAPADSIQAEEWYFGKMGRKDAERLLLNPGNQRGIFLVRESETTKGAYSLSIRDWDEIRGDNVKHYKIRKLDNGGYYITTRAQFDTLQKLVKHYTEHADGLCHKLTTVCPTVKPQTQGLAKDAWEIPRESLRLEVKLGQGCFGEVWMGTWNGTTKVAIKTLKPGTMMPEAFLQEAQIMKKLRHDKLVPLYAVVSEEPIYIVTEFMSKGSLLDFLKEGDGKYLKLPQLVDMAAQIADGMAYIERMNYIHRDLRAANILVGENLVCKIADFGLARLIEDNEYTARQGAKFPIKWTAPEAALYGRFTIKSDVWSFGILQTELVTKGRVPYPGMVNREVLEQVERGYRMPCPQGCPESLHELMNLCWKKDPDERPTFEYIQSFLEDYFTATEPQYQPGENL
In short: as §1

[4] = target: YIPF4 (UniProt Q9BSR8)
YIPF4, sequence (Q9BSR8 whole entry, looked up): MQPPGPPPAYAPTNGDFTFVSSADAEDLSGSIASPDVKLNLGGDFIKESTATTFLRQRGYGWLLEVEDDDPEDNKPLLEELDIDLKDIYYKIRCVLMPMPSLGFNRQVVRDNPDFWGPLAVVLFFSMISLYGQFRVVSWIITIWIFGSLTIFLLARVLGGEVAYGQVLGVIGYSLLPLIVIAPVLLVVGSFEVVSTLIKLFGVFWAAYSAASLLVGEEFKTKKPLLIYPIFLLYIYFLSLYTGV
In short: as §1

[5] = target: YIPF5 isoform 3 (UniProt Q969M3)
YIPF5 isoform 3, sequence (Q969M3 whole entry, looked up, canonical isoform): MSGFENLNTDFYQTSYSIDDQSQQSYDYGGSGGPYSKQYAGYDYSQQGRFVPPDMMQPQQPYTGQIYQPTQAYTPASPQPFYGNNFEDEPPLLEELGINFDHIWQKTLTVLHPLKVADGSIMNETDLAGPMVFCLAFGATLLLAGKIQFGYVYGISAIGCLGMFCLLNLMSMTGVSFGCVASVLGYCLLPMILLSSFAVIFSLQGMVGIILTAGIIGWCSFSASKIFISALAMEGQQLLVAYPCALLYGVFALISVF
In short: as §1

[6] = target: YIPF6 (UniProt Q96EC8)
YIPF6, sequence (Q96EC8 whole entry, looked up): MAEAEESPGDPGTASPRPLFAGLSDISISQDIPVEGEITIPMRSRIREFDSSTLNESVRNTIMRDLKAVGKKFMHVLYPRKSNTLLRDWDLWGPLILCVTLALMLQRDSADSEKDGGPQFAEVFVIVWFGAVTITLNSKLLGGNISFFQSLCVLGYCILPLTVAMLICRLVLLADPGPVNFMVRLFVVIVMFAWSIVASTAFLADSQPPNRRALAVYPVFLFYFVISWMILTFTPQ
In short: as §1

[7] = target: YLPM1 (UniProt P49750)
In short: as §1

[8] = target: YOD1 (UniProt Q5VVQ6)
In short: as §1

[9] = target: YPEL5 (UniProt P62699)
YPEL5, sequence (P62699 whole entry, looked up): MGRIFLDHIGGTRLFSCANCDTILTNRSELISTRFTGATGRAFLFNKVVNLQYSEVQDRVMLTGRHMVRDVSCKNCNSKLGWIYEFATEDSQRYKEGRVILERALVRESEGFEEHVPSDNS
In short: as §1

[10] = target: YWHAB (UniProt P31946)
YWHAB, sequence (P31946 whole entry, looked up): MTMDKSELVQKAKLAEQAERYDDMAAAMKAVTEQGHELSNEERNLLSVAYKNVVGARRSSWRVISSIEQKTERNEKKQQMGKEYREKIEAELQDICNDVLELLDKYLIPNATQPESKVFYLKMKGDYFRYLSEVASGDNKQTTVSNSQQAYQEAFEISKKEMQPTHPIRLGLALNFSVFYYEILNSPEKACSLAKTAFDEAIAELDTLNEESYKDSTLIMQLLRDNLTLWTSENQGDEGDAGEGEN
In short: as §1

[11] = target: YWHAQ (UniProt P27348)
YWHAQ, sequence (P27348 whole entry, looked up): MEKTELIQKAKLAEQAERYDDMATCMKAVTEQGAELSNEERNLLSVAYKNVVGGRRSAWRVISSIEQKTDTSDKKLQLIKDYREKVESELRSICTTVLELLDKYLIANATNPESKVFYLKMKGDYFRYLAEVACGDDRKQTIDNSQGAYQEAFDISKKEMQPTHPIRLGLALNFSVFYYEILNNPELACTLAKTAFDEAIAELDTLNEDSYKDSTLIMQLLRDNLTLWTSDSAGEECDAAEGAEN
In short: as §1

[12] = target: YWHAZ (UniProt E7ESK7)
In short: as §1

[13] = target: YWHAZ (UniProt P63104)
YWHAZ (UniProt P63104), sequence (P63104 whole entry, looked up): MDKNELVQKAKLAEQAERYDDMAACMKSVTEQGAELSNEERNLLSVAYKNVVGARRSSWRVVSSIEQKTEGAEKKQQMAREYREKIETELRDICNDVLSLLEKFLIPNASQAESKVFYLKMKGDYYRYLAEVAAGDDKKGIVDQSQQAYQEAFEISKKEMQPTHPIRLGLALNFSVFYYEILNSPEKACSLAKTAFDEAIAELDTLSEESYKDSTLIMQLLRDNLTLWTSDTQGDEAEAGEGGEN
In short: as §1

[14] = target: YY1 (UniProt P25490)
YY1, sequence (P25490 whole entry, looked up): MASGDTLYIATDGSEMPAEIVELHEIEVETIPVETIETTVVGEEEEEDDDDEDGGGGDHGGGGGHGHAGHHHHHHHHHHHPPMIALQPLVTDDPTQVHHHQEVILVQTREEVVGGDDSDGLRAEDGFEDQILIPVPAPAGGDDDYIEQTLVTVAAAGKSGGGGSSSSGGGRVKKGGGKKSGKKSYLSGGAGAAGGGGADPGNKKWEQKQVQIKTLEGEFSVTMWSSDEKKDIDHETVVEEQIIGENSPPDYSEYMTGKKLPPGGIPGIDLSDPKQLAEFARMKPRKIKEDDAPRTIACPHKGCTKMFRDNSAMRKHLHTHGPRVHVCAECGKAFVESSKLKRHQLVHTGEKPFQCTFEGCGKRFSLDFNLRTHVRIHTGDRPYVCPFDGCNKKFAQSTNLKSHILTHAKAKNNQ
In short: as §1

[15] = target: ZADH2 (UniProt Q8N4Q0)
In short: as §1

[16] = target: ZBTB21 (UniProt Q9ULJ3)
ZBTB21, sequence (Q9ULJ3 whole entry, looked up): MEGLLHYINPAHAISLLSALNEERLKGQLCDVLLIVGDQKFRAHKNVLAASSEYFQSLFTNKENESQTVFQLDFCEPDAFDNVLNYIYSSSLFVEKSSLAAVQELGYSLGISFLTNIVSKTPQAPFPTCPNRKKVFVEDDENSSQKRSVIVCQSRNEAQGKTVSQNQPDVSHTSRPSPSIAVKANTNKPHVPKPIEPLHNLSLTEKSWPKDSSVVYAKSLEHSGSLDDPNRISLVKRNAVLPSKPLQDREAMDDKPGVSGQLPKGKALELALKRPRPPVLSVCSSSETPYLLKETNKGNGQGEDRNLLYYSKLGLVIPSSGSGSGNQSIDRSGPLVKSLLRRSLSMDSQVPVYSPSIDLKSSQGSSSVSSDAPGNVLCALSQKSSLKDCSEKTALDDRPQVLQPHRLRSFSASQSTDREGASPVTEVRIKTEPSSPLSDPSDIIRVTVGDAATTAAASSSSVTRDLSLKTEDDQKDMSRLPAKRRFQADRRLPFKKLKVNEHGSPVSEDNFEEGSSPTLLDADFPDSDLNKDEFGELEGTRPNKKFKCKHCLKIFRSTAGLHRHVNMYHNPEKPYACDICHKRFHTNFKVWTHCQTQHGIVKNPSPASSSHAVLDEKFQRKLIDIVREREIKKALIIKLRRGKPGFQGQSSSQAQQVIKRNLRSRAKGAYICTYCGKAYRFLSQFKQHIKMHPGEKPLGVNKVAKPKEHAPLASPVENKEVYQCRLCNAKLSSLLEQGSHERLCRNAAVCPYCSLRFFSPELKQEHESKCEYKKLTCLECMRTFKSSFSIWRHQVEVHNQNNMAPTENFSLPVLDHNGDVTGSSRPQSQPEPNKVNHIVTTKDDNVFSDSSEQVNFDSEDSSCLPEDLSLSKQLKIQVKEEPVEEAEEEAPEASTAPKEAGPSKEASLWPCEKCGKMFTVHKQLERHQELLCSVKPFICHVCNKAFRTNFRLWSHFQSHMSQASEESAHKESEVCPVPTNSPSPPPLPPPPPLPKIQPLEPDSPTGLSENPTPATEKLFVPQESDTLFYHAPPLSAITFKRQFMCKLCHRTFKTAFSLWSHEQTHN
In short: as §1

[17] = target: ZBTB43 (UniProt O43298)
In short: as §1

[18] = target: ZC3H18 (UniProt Q86VM9)
ZC3H18, sequence (Q86VM9 whole entry, looked up): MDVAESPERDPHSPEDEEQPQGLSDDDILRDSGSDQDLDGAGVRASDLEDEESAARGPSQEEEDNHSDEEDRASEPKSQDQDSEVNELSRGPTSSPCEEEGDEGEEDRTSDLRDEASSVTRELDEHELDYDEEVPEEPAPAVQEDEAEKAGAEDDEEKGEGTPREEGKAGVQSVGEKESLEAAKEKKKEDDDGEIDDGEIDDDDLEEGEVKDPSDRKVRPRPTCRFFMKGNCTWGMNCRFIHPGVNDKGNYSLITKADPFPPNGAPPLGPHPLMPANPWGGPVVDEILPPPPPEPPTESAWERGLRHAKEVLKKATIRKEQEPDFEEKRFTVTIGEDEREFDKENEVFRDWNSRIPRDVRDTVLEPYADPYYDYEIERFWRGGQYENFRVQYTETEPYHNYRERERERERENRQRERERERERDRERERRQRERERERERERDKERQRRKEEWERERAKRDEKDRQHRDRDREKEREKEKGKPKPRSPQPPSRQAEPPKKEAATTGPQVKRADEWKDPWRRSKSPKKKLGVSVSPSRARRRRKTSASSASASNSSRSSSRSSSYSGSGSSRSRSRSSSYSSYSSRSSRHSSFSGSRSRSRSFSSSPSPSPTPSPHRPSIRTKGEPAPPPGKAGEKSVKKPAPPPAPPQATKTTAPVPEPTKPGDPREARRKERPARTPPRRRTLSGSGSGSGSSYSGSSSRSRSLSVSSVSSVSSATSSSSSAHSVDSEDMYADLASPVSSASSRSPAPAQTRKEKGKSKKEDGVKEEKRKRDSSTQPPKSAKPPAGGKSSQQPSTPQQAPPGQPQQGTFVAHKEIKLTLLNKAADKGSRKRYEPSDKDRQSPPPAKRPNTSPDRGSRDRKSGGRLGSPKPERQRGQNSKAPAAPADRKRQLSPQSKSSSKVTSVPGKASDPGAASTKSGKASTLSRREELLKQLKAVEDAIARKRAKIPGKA
In short: as §1

[19] = target: ZBTB17 isoform 2 (UniProt Q13105)
In short: as §1

Measured: log2 fold change

C[C@@H]1COCCN1c1cc(C2(S(C)(=O)=O)CC2)nc(-c2cccc3[nH]ccc23)n1
inactive: [1] -0.039 | [2] -0.368 | [3] -0.035 | [4] 0.095 | [5] 0.019 | [6] 0.076 | [7] 0.015 | [8] 0.055 | [9] -0.079 | [10] 0.025 | [11] 0.074 | [12] 0.165 | [13] 0.011 | [14] 0.02 | [15] 0.22 | [16] -0.101 | [17] -0.088 | [18] -0.008

O=C(CCCCCCNC(=O)c1cnc(N(c2ccccc2)c2ccccc2Cl)nc1)NO [citarinostat]
inactive: [1] 0.04 | [2] -0.13 | [3] 0.008 | [4] 0.042 | [5] 0.023 | [6] 0.011 | [7] 0.099 | [8] 0.067 | [9] -0.077 | [10] 0.001 | [11] 0.02 | [12] -0.053 | [13] -0.013 | [14] 0.121 | [15] 0.106 | [17] -0.173 | [18] 0.028

Fc1ccc(Cl)cc1-c1nc(Nc2ccncc2)c2nccnc2n1
inactive: [1] 0.007 | [2] -0.273 | [3] -0.179 | [4] -0.014 | [5] 0.024 | [6] 0.138 | [7] 0.057 | [8] 0.021 | [9] -0.028 | [10] 0.048 | [11] 0.146 | [12] 0.099 | [13] 0.081 | [14] 0.073 | [15] -0.011 | [16] -0.022 | [17] -0.194 | [18] -0.134

CO[C@H]1C[C@@H]2CC[C@@H](C)[C@@](O)(O2)C(=O)C(=O)N2CCCC[C@H]2C(=O)O[C@H]([C@H](C)C[C@@H]2CC[C@H](n3cnnn3)[C@H](OC)C2)CC(=O)[C@H](C)/C=C(\C)[C@@H](O)[C@@H](OC)C(=O)[C@H](C)C[C@H](C)/C=C/C=C/C=C/1C [zotarolimus]
inactive: [1] 0 | [2] -0.048 | [3] 0.053 | [4] 0.015 | [5] 0.006 | [6] -0.026 | [7] -0.001 | [8] 0.05 | [9] 0.05 | [10] 0.015 | [11] 0.196 | [12] -0.072 | [13] 0.107 | [14] -0.01 | [15] 0.07 | [16] 0.004 | [17] -0.036 | [18] 0.041

CC(C)(C)Cn1c(N)nc2ccc(-c3[nH]c(C(C)(C)C)nc3-c3ccc(F)cc3)nc21 [ralimetinib]
inactive: [1] 0.023 | [2] 0.082 | [3] -0.09 | [4] -0.099 | [5] -0.292 | [6] -0.045 | [7] 0.043 | [8] -0.001 | [9] -0.111 | [10] -0.063 | [11] 0.237 | [12] -0.031 | [13] 0.145 | [14] 0.002 | [15] 0.169 | [16] 0.121 | [17] 0.012 | [18] 0.03

CC(C)(O)CC(=O)NCCn1ccc2ncnc(Nc3ccc(Oc4cccc(C(F)(F)F)c4)c(Cl)c3)c21
active: [15] -0.323
inactive: [1] 0.072 | [2] 0.162 | [3] -0.054 | [4] -0.012 | [5] -0.094 | [6] 0.019 | [7] -0.002 | [8] -0.113 | [9] 0.041 | [10] -0.013 | [11] -0.084 | [12] 0.021 | [13] 0.027 | [14] -0.026 | [16] 0.101 | [17] 0.175 | [18] 0.034

COC(=O)N[C@@H](C)CNc1nccc(-c2cn(C(C)C)nc2-c2cc(Cl)cc(NS(C)(=O)=O)c2F)n1 [encorafenib]
inactive: [1] 0.007 | [2] 0.041 | [3] 0.242 | [4] -0.038 | [5] 0.012 | [6] -0.042 | [7] 0.052 | [8] 0.02 | [9] -0.001 | [10] -0.003 | [11] -0.016 | [12] -0.156 | [13] -0.031 | [14] 0.066 | [15] 0.045 | [17] 0.065 | [18] -0.03

Cn1cncc1[C@@](N)(c1ccc(Cl)cc1)c1ccc2c(c1)c(-c1cccc(Cl)c1)cc(=O)n2C [tipifarnib]
active: [4] 0.31
inactive: [1] -0.008 | [2] 0.242 | [3] -0.001 | [5] -0.059 | [6] -0.035 | [7] -0.048 | [8] -0.048 | [9] 0.125 | [10] 0.059 | [11] -0.112 | [12] 0.127 | [13] -0.123 | [14] 0.009 | [15] -0.053 | [16] -0.02 | [18] 0.111

CC(C)C[C@@H](C=O)NC(=O)[C@H](CC(C)C)NC(=O)[C@H](CC(C)C)NC(=O)OCc1ccccc1
inactive: [1] 0.007 | [2] 0.083 | [3] 0.068 | [4] -0.016 | [5] -0.012 | [6] 0.02 | [7] 0.028 | [8] 0.045 | [9] 0.05 | [10] -0.003 | [11] -0.184 | [12] 0.019 | [13] -0.098 | [14] 0.091 | [15] -0.045 | [16] -0.013 | [17] 0.05 | [18] -0.042

Cn1cc(-c2ccc3c(c2)CCN3C(=O)Cc2cccc(C(F)(F)F)c2)c2c(N)ncnc21
inactive: [1] -0.095 | [2] -0.199 | [3] -0.284 | [4] 0.03 | [5] -0.014 | [6] -0.035 | [7] 0.077 | [8] 0.023 | [9] -0.077 | [10] 0.005 | [11] 0.124 | [12] 0.102 | [13] 0.052 | [14] 0.004 | [15] 0.04 | [16] 0.122 | [17] 0.023 | [18] -0.03

c1cn2cc(-c3ccc4cn[nH]c4c3)nc(Nc3ccc(N4CCOCC4)cc3)c2n1 [entospletinib]
inactive: [1] -0.07 | [2] 0.162 | [3] -0.219 | [4] -0.015 | [5] -0.161 | [6] -0.046 | [7] -0.105 | [8] -0.013 | [9] 0.009 | [10] 0.009 | [11] -0.017 | [12] 0.161 | [13] 0.006 | [14] 0.022 | [15] 0.053 | [17] 0.137 | [18] 0.097

CCN(CC)Cc1ccc2cc(COC(=O)Nc3ccc(C(=O)NO)cc3)ccc2c1 [givinostat]
inactive: [1] -0.017 | [2] -0.056 | [3] 0.016 | [4] -0.048 | [5] -0.053 | [6] -0.028 | [7] 0.061 | [8] 0.024 | [9] -0.009 | [10] -0.026 | [11] -0.039 | [13] -0.001 | [14] 0.02 | [15] -0.066 | [19] -0.011 | [16] -0.045 | [17] -0.006 | [18] 0.106

Cc1ccc(NC(=O)c2cccc(N(C)C)c2)cc1NC(=O)c1ccc(O)cc1
inactive: [1] 0.009 | [2] 0.011 | [3] 0.037 | [4] 0.025 | [5] -0.138 | [6] 0.024 | [7] -0.023 | [8] -0.028 | [9] 0.081 | [10] -0.008 | [11] -0.023 | [12] 0.082 | [13] 0.011 | [14] -0.012 | [15] -0.047 | [16] 0.101 | [17] 0.141 | [18] -0.02

CNCc1ccc(-c2[nH]c3cc(F)cc4c3c2CCNC4=O)cc1 [rucaparib]
inactive: [1] -0.078 | [2] 0.253 | [3] 0.169 | [4] -0.028 | [5] 0 | [6] 0.055 | [7] -0.07 | [8] -0.041 | [9] 0.002 | [10] -0.078 | [11] -0.016 | [12] -0.057 | [13] -0.041 | [14] -0.05 | [15] -0.071 | [17] -0.272 | [18] 0.029

Cc1ccc(NC(=O)c2cccc(C(C)(C)C#N)c2)cc1Nc1ccc2ncn(C)c(=O)c2c1
inactive: [1] 0.056 | [2] 0.041 | [4] 0.013 | [5] 0.042 | [6] -0.131 | [7] -0.095 | [8] 0.067 | [9] -0.131 | [10] 0.016 | [11] 0.184 | [13] 0.025 | [14] 0.035 | [19] 0.018 | [16] -0.03 | [17] 0.004 | [18] 0
active: [15] 0.453
